Assay outcomes: PubChem BioAssay, National Center for Advancing Translational Sciences (NCATS)
ELG1 genotoxic: inducers of genotoxicity in HEK293T ELG1-luciferase cells; HEK293T ELG1-luciferase reporter, luminescence, 16 h; Potency, µM (doses to about 46 µM), for the others: at the highest dose activity change, positive = activation, hits mostly activators; 330,000 tested, 1.3% active; AID 504466; also: % of control where 0% means no effect; nearly all actives have a fitted effect of over 60% in size
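Screening used a luciferase reporter fused to human ELG1 in HEK293T cells. Luminescence was read on a CCD plate imager after 16 hr exposure and 30 min ONE-Glo incubation.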
NPC1 promoter act: activators of NPC1 promoter; Huh7 NPC1 promoter luciferase reporter, 24 h; Potency, µM (titrated, usually from 9.22 µM), for the others: top-dose activation, hits mostly activators; 320,000 tested, 2.4% active; AID 485313; also: % of control where 0% means no effect; nearly all actives have a fitted effect of over 60% in size
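Luminescence from an NPC1 promoter-driven luciferase reporter in stably transfected Huh7 cells was measured after 24 h compound treatment at 37 °C, followed by 10 min ambient incubation with luciferase detection reagent.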
FLuc counter: firefly luciferase modulation, counter-screen for miR-21 project | AID 588342 | 360,000 tested, 6.9% active | Potency, µM (titrated, usually from 57.5 µM), inactives show top-dose activity change, negative = inhibition, most hits filed as inhibitors | purified FLuc, Km substrates, luminescence inhibition | P08659;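 also: plate controls were vehicle for no effect and reference inhibitor for full effect; nearly all actives have a fitted effect of over 55% in size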
Target sequence (P08659 whole entry, looked up): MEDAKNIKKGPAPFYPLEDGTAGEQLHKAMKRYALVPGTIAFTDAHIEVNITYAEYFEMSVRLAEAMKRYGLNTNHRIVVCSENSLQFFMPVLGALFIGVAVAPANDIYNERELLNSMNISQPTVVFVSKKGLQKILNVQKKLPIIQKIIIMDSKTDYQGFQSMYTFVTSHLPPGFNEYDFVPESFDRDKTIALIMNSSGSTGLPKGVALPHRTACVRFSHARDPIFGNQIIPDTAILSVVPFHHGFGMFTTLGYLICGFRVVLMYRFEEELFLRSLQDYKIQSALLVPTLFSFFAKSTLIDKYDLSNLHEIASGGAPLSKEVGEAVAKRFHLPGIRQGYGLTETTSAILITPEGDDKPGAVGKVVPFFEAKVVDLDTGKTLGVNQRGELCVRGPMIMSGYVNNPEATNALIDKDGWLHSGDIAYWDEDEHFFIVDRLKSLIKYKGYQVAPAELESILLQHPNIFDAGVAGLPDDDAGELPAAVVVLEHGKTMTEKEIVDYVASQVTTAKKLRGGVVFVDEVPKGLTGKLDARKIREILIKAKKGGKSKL
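Purified P. pyralis luciferase, 10 nM final, with Km-level 10 uM D-luciferin and 10 uM ATP in 50 mM Tris acetate pH 7.5, 10 mM Mg acetate, 0.01% Tween-20, 0.05% BSA; 6-point qHTS titration about 60 µM downward; luminescence read.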
SMN2 splice up: SMN2 splice variant enhancement. HEK293 SMN2-luciferase splicing reporter, luminescence, 30-36 h. Potency, µM (doses to about 46.1 µM), for the others: top-dose activity change, positive = activation, actives largely listed as activators. 210,000 tested, 2.8% active. AID 1458; also: % of control where 0% means no effect; nearly all actives have a fitted effect of over 55% in size
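HEK293 cells carry an SMN2 […]–luciferase reporter in which exon 7 inclusion puts luciferase in frame. Cells were plated 10-12 h before compound addition, then incubated 30-36 h at 37C. ONE-Glo luminescence was read; sodium butyrate at 4.5 mM final served as control.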
KinaseGlo FLuc: Kinase-Glo luciferase inhibition (counter-screen) | Q27757 | Kinase-Glo luciferase, ATP luminescence, 8 min | Potency, µM (highest dose often 38.3 µM), inactives show at the highest dose activity change, negative = inhibition, actives largely listed as inhibitors | 200,000 tested, 0.28% active | AID 1379; also: % is scaled to controls: 0 for no effect and ±100 for the full control effect; nearly all actives have a fitted effect of over 60% in size
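Compounds were added to a substrate mix at pH 7.2 (50 mM imidazole, 10 uM ATP, within the enzyme's linear range), followed by Kinase-Glo detection reagent; luminescence was measured after 8 minutes at ambient temperature.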
Rab9 promoter act: activators of Rab9 promoter; Huh7 Rab9 promoter-luciferase reporter, luminescence, 24 h; Potency, µM (doses to about 9.22 µM), without a hit: top-dose activation, negative = inhibition, actives largely listed as activators; 320,000 tested, 2.8% active; also: % of control where 0% means no effect; nearly all actives have a fitted effect of over 60% in size
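Luciferase signal after 10 min detection reagent at ambient indicates Rab9 promoter upregulation; stably transfected Huh7 cells were treated 24 h with compound in DMSO at 37 °C, 5% CO2.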
* = called active by the depositor; u = inconclusive; x = no result given; [ ] = another dose, or the depositor's remark. A selection: hits, their analogues and other compounds. The true share with any hit is near 7.4%. Calls follow the shape of the dose curve; as a rule, active = well fitted curve in the direction sought with a large enough effect; inconclusive = small, poorly fitted or top-dose-only effect, or another doubt; inactive = no such curve, though single readings can be large; an effect the other way counts as inactive or inconclusive. Potency is read from the fitted curve at half-maximal effect.

SMILES | ELG1 genotoxic | NPC1 promoter act | FLuc counter | SMN2 splice up | KinaseGlo FLuc | Rab9 promoter act
NC(=O)c1ccc(NC(=O)c2cnc3ccccc3n2)cc1 | u | u | u | x | x | 2.51µM*
Fc1ccc(C(CCCn2nnc(-c3cccnc3)n2)c2ccc(F)cc2)cc1 | -10.3% | -0.3% | -0.8% | x | -2.1% | 4.7%
N#C/C(=C\c1ccc(N2CCOCC2)o1)c1nc2ccccc2[nH]1 | u | 0.708µM* | 0.426µM* | 0.562µM* | -25.6% | 0.501µM*
CC(C)N(Cc1ccccc1)C(=O)COC(=O)c1cnc(Cl)c(Cl)c1 | -0.1% | x | x | x | x | x
COc1ccccc1N1CCN(CCC(=O)Nc2ccc(F)cc2)CC1 | 0.3% | -1.5% | -1.8% | x | x | -7.9%
COc1cc(C2NC(=O)C(C#N)=C(S)N2c2ccc(C)cc2)ccc1OC(C)C (stereo not drawn) | u | 0.5% | 15.1µM* | -30.5% | 2.2% | -0.2%
O=C(Nc1ccc(Oc2cccnc2)cc1)c1ccccc1Cl | -3.2% | 11.0% | u | x | x | 17.7%
COc1ccc(NS(=O)(=O)c2ccc(N3CCCCS3(=O)=O)cc2)cc1Cl | x | x | -1.8% | x | x | x
C[C@H]1CN=C(N(C)C)N1CCC1CCCCC1 | -1.1% | 0.7% | 4.6% | x | x | 3.1%
COc1cccc(CCNS(=O)(=O)CCNC(=O)c2cccc(OC)c2)c1 | -0.7% | -9.8% | 0.3% | x | x | -0.5%
O=C(NCCC1=CCCCC1)c1ccc(Cl)cc1 | u | 0.316µM* | 1.35µM* | x | -13.3% | 0.282µM*
COC(=O)c1cccc(NC(=O)c2cnoc2C)c1 | 9.1% | 17.8% | 23.9µM* | 4.9% | -0.2% | u
CCOC(=O)c1sc(-c2ccc(F)cc2)cc1N | 14.1µM* | u | 9.53µM* | u | -2.6% | 2.51µM*
CCOc1cc2[nH]c(=O)n(Cc3ccc(C(=O)N4CCN(c5ccccc5)CC4)cc3)c(=O)c2cc1OCC | x | x | -10.8% | x | x | x
Cc1c(C)n(CCc2ccccc2)c2ncnc(NCCCO)c12 | u | 1.78µM* | 10.7µM* | x | x | 1.58µM*
CCOc1ccc(Nc2nc(Cc3nnc(SCC(=O)O)o3)cs2)cc1 | -4.2% | 13.0% | 8.49µM* | 4.2% | -3.1% | 4.4%
Cc1ccc(-c2noc(COc3ccccc3C)n2)cc1 | u | 18.1% | 21.3µM* | 18.7% | 1.8% | 22.5%
CCc1cccc(NC(=O)COC(=O)c2cn(CC)c3nc(C)ccc3c2=O)c1 | x | x | 5.7% | 4.3% | x | x
COc1cc(OC)cc(C(=O)Nc2ccc(NC(=O)c3ccco3)c(C)c2)c1 | u | 19.8% | 12µM* | x | x | 15.4%
O=C(Oc1ccccc1C(=O)N1CCOCC1)c1ccc(Br)cc1 | -1.5% | -2.2% | 5.5% | -19.8% | -0.4% | -7.1%
CC1C/C(=N/Nc2nc3ccccc3[nH]2)CC(C)(C)C1 (stereo not drawn) | 1.2% | -2.5% | u | 5.5% | 1.3% | 1.3%
CCCCN(C)C(=O)c1cc2c(s1)-c1ccccc1S(=O)(=O)C2 | -0.9% | 14.4% | u | x | x | 0.9%
COc1ccc(/C(C)=N/Nc2nc3ccccc3nc2C)cc1OC | 1.0% | 20.3% | 3.01µM* | x | x | 2.7%
CC(C)(C)SCCNC(=O)/C=C/c1ccc(F)cc1 | 17.9% | 21.8% | u | u | -1.7% | 24.0%
CNC(=O)C1CCC(Cn2c(=O)c3sccc3n(CC(=O)N3CCCC(C)C3)c2=O)CC1 (stereo not drawn) | x | x | -0.4% | x | x | x
SMILES | ELG1 genotoxic | NPC1 promoter act | FLuc counter | SMN2 splice up | KinaseGlo FLuc | Rab9 promoter act
Cc1ccc(CN2CC(C(=O)Nc3cc(C)ccn3)CC2=O)cc1 (stereo not drawn) | 16.4µM* | 0.0% | 12µM* | x | x | -0.2%
O=C(Cc1ccccc1)Nc1cccc(-c2nnc(-c3ccco3)o2)c1 | -0.4% | 0.3% | -17.3% | 6.8% | -4.3% | 4.7%
O=C1NCCN/C1=C\C(=O)c1ccccc1 | u | 14.8% | -18.2% | 6.8% | -0.5% | u
Cc1ccc(NC(=S)N2CCCC(CO)C2)c(C)c1 (stereo not drawn) | 10.4% | 17.2% | 16.9µM* | x | x | u
C/C(=N\OCc1ccc(C#N)cc1)c1ccc(S(=O)(=O)N(C)C)cc1 | 0.9% | u | 21.3µM* | x | x | 10.6%
CN(CC(=O)Nc1ccc(Cl)c(C(F)(F)F)c1)C(=O)CCCNC(=O)c1ccc(Cl)cc1 | -1.7% | 13.0% | 19µM* | x | x | 5.4%
Cc1ccc(NC(=O)c2ccc(CSc3ccccn3)cc2)c(O)c1 | 0.1% | 11.6% | 23.9µM* | x | x | 11.2%
COC(=O)c1ccc(-c2nc3cc(N)ccc3o2)cc1 | u | 21.6% | 1.2µM* | u | -6.9% | u
COc1ccc(CC(NC(=O)c2ccccc2)C(=O)NCC(=O)O)cc1 (stereo not drawn) | -0.3% | 0.7% | -0.4% | -18.1% | 1.8% | 2.0%
Cc1ccc(CCN2CC(C(=O)NCCN(C)C)CC2=O)cc1 (stereo not drawn) | -3.9% | 0.8% | -0.5% | x | x | -2.6%
Cc1ccc(C2=CC(c3cccs3)n3nnnc3N2)cc1 (stereo not drawn) | 3.1% | 5.01µM* | -26.1% | 14.9% | -1.6% | u
CC(=O)c1sc(-c2ccccc2)cc1N | 9.7% | -4.9% | u | x | x | 12.2%
Cc1occc1C(=O)N/N=C/c1ccccc1[N+](=O)[O-] | u | 3.16µM* | 9.53µM* | x | x | 3.98µM*
CC(C)NC(=O)c1ccc(COc2ccc(C(C)(C)C)cc2)o1 | 14.1% | u | u | x | x | 12.4%
CCN(C[C@H]1N[C@@](Cc2ccccc2)(C(=O)OC)[C@H]2C(=O)N(C)C(=O)[C@@H]12)C(=O)C1CCCCC1 | 0.7% | x | x | x | x | x
O=C(Nc1ccccc1-c1nc2ccccc2s1)c1cccnc1 | -2.1% | -3.2% | 3.6% | 1.6% | 5.3% | -8.2%
Cc1cccc(Nc2nc(-c3ccc(F)cc3)cs2)n1 | u | 3.55µM* | 5.36µM* | x | x | 3.55µM*
CCc1ccc2oc(-c3ccc(C)c(NC(=O)Cc4ccccc4)c3)nc2c1 | x | x | 4.78µM* | 23.1% | x | x
Cc1ccc(C(=O)Nc2cc([N+](=O)[O-])ccc2F)s1 | -1.3% | -4.1% | u | -9.4% | 8.2% | -7.5%
O=C1NC(=O)/C(=C/c2ccc3c(c2)OC(F)(F)O3)S1 | x | 8.2µM* | x | x | x | u
Cn1ccc(C(=O)N/N=C/c2c[nH]c3ccccc23)n1 | u | u | 15.1µM* | x | x | u
CCc1nc(N2CCN(C(=S)NCCCOC)CC2)c2c3c(sc2n1)CCCC3 | -14.7% | 3.2% | -1.4% | x | x | 0.9%
O=C(CSc1n[nH]c(-c2ccccc2O)n1)N1CCOCC1 | 8.0% | 5.0% | 19µM* | 18.0% | -16.9% | 26.6%
